# From PubChem BioAssay AID651599 (National Center for Advancing Translational Sciences (NCATS), 2012)
# Results filed as inconclusive are left out. Values without a mark were called inactive. Active and inactive are the calls of the source. The call rests on the fitted dose curve; in most records, active means well fitted inhibition curve with a large enough effect; inconclusive means small, poorly fitted or top-dose-only effect; inactive means no such curve, though single readings can be large or run the other way.
# Target: Tumor susceptibility gene 101 protein (Homo sapiens) (UniProt Q99816)
# Sequence (Q99816 whole entry, looked up): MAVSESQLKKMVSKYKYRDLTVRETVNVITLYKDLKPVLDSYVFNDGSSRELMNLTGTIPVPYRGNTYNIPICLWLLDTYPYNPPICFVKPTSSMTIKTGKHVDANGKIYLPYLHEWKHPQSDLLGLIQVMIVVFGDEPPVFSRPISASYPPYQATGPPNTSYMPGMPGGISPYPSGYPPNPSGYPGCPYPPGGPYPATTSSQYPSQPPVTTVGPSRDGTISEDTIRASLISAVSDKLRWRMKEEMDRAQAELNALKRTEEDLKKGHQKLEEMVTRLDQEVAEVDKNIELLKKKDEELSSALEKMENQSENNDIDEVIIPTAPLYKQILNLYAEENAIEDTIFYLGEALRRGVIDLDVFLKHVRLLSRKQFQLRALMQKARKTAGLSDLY
# Assay: qHTS Assay for Iinhibitors of HIV-1 Budding by Blocking the Interaction of PTAP/TSG101: Hit Validation in TR assay
# Conditions: Tsg101 binding domain + Texas Red-labeled PTAP peptide, fluorescence polarization, 20 min; series mostly up to 57.5 µM; activity change, negative = inhibition: at the top concentration
# Procedure, shortened: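 Fluorescence polarization: Tsg101 binding domain (10 uM final) with Texas Red-labelled PTAP peptide (50 nM final) in HEPES pH 7.5, 0.15 M NaCl, Tween 20, EDTA, TCEP; 20 min binding at room temperature after compound addition.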
# On the % scale 0 is the no-effect control and ±100 the full control effect; potency means the concentration at half of the fitted maximal effect.
Compound,"activity change, negative = inhibition",Potency
CC1CCc2cccc3c2N1c1cc(C#N)c(C#N)cc1O3 (stereo not drawn),0.564%,
CCN1CCc2c(sc(NC(=O)CSc3ccccc3)c2-c2nc3ccccc3s2)C1,7.92%,
CC(=O)N(/N=C1/C(=O)Nc2ccccc21)c1ccccc1,20.8%,
CCN(CC)c1ccc(/C=C(/C#N)c2nc3ccc(C)cc3[nH]2)c(OC(C)C)c1,14.1%,
O=C(OCCN1C(=O)c2cccc3c(N4CCOCC4)ccc(c23)C1=O)c1ccc(Cl)cc1,-16.3%,
COc1cccc(C2C3CN(C)CC=C3C(C#N)=C(N)C2(C#N)C#N)c1OC (stereo not drawn),-12.7%,
COCCCNC(=O)c1ccc2c3c(onc13)-c1ccccc1C2=O,0.569%,
COC(CNC(=O)c1ccc2c3c(onc13)-c1ccccc1C2=O)OC,-20.6%,
O=C1N=C(N2C=CC(=C3C=CNC=C3)C=C2)/C(=C/N=NC(=O)c2ccccc2O)S1,8.22%,
CC(=O)N/N=C/c1cc(C(C)C)cc(/C=N/NC(C)=O)c1O,19.8%,
Nc1c(C(=O)Nc2ccccc2F)sc2nc(Cc3ccccc3)cc(C(F)(F)F)c12,-25.9%,
COCCCNC(=O)C(C#N)c1nc2ccccc2nc1N1CCCC1 (stereo not drawn),25.7%,
Nc1ccc(-c2c3ccc(=O)cc-3oc3cc(O)ccc23)c(C(=O)O)c1,-14.5%,
CSC1=NSC2=NC(=O)/C(=C/c3coc4ccccc4c3=O)C(=N)N12,-61.3%,
CC1CCN(c2ccc3c(c2)S(=O)(=O)c2ccccc2C3=O)CC1,-17.4%,
COC(=O)c1c(NC(=O)CC2Nc3cc(C)c(C)cc3NC2=O)sc(C)c1C (stereo not drawn),,2.91 µM (active)
COc1cccc(/C(O)=C/c2nc3ccc(C(=O)NCCc4ccc(Cl)cc4)cc3[nH]c2=O)c1,1.36%,
CCN(CC)S(=O)(=O)c1ccc(C(=O)OCCN2C(=O)c3cccc4c(N5CCOCC5)ccc(c34)C2=O)cc1,9.03%,
Cn1cccc1/C=C1\SC(=S)N(NC(=O)c2ccccc2Cl)C1=O,-15.6%,

Compound,"activity change, negative = inhibition",Potency
CCOC(=O)c1c(C)oc2c1c(CN1CCN(C(=O)OCC)CC1)c(O)c1ccccc12,-3.75%,
Cc1ccc(CSc2nnc3c(n2)OC2(Nc4ccccc4-3)C(=O)Nc3ccc(F)cc32)cc1 (stereo not drawn),3.74%,
CCCCn1c(SCC(=O)c2cc(OC)ccc2OC)nc2cc(S(N)(=O)=O)ccc21,-3.13%,
CCN(CC)c1ccc2cc(S(=O)(=O)c3ccc(Cl)cc3)c(=O)oc2c1,-14.2%,
Cn1cc(/C=C(\C#N)C(=O)Nc2ccccc2O)c2ccccc21,-5.56%,
C(=N\NC1=Nc2cccc3cccc1c23)/c1ccccc1,6.35%,
CCOC(=O)Cn1c(=O)c(-c2cc(Br)ccc2N)nc2ccccc21,-28.7%,
CN1C(=O)c2cccc3c(N)ccc(c23)C1=O,2.6%,
CC1=CC(=C(C#N)c2nc3ccccc3s2)C=C(C)N1Cc1ccco1,25.6%,
COc1ccccc1N1C(C)=CC(=C(C#N)c2nc3ccccc3s2)C=C1C,28.4%,
Cc1oc2cc(O)ccc2c(=O)c1-c1nncn1-c1ccccc1,27.5%,
O=C(Nc1ccccc1F)C(=Cc1sc(N2CCOCC2)nc1-c1ccccc1)C(=O)Nc1ccccc1F,0.0258%,
COc1ncnc2c1NC1=C(S2)C(=NCCC(=O)O)CC(C)(C)C1,-7.13%,
O=c1c(-c2cc3ccccc3o2)[n+]([O-])c2ccccc2n1OCc1ccccn1,202%,
O=c1oc2ccccc2cc1-c1nc(-c2cccs2)cs1,-12.5%,
CCn1nc(-c2ccccc2)c2nc3ccccc3nc21,0.877%,
Oc1[nH]c2ccc(Br)cc2c1N=Nc1ccc(F)cc1,25.5%,
CCCN(CCC)S(=O)(=O)c1ccc(C(=O)OCCN2C(=O)c3cccc4c(N5CCOCC5)ccc(c34)C2=O)cc1,-6.8%,
CCNc1cccc2c1C(=O)N(C)C2=O,101%,
